The full ranking holds about 140,000 sequences; the median of “enrichment ratio after two sorts for PhoP signalling” is about 0, and the highest 2% start at about 11. For the sample, the highest values were picked, then their nearest neighbours and some sequences at random.
B1: PhoQ; a variant is named by its letters at X, in order, P23837 (parent)
chain: MKKLLRLFFPLSLRVRFLLATAAVVLVLSLAYGMVALIGYSVSFDKTTFRLLRGESNLFYTLAKWENNKLHVELPENIDKQSPTMTLIYDENGQLLWAQRDVPWLMKMIQPDWLKSNGFHEIEADVNDTSLLLSGDHSIQQQLQEVREDDDDAEMTHSVAVNVYPATSRMPKLTIVVVDTIPVELKSSYMVWSWFIYVLSANLLLVIPLLWVAAWWSLRPIEALAKEVRELEEHNRELLNPATTRELTSLVRNLNRLLKSERERYDKYRTTLTDLTHSLKTPLXXLQXXLRSLRSEKMSVSDAEPVMLEQISRISQQIGYYLHRASMRGGTLLSRELHPVAPLLDNLTSALNKVYQRKGVNISLDISPEISFVGEQNDFVEVMGNVLDNACKYCLEFVEISARQTDEHLYIVVEDDGPGIPLSKREVIFDRGQRVDTLRPGQGVGLAVAREITEQYEGKIVAGESMLGGARMEVIFGRQHSAPKDE

Variants of: B1
Experiment: enrichment ratio after two sorts for PhoP signalling (ratio (wild type AVST 3.29)); higher = more functional
Settings: with PhoP (E. coli)

Row | Variant | enrichment ratio
1 | NQAH | ≤ 0.25
2 | TQWT | 0.56
3 | TQAH | 13.3
4 | WQLC | ≤ 0.25
5 | EQNV | ≤ 0.25
6 | IQNV | ≤ 0.25
7 | IQAH | ≤ 0.25
8 | NQLC | ≤ 0.25
9 | TQLC | 13.1
10 | TQNV | 14.2
11 | TQAT | 12.7
12 | TQQT | 6.08
13 | MGKS | ≤ 0.25
14 | INSM | 0.298
15 | IPGV | ≤ 0.25
16 | PQPN | ≤ 0.25
17 | FQNC | ≤ 0.25
18 | NNRL | ≤ 0.25
19 | EKQI | ≤ 0.25
20 | RWFN | ≤ 0.25
21 | NWQL | ≤ 0.25
22 | VDAW | ≤ 0.25
23 | RNYN | ≤ 0.25
24 | FRWR | ≤ 0.25

Row | Variant | enrichment ratio
25 | WYYY | ≤ 0.25
26 | TQNS | 12.8
27 | TQAA | 3.31
28 | TQNI | ≤ 0.25
29 | TQAD | 11.6
30 | TQNW | ≤ 0.25
31 | TQET | ≤ 0.25
32 | TQRA | ≤ 0.25
33 | TQLQ | 5.05
34 | TQNY | 6.18
35 | TQLS | 17.6
36 | TQNT | 15.4
37 | LAAD | ≤ 0.25
38 | PAWD | ≤ 0.25
39 | SEAL | 7.85
40 | GSHA | ≤ 0.25
41 | AKYV | ≤ 0.25
42 | FLDC | ≤ 0.25
43 | ANKM | ≤ 0.25
44 | TAGV | 5.24
45 | ICLI | 5.89
46 | FVAK | ≤ 0.25
47 | FELQ | 8.46
48 | IHIG | ≤ 0.25

Row | Variant | enrichment ratio
49 | TQMT | 14.6
50 | TQKH | ≤ 0.25
51 | TQNH | 16.3
52 | TQRH | ≤ 0.25
53 | EQMT | ≤ 0.25
54 | FQMT | ≤ 0.25
55 | TQLA | 4.57
56 | TQLT | 18.8
57 | TQLK | 4.42
58 | NNDT | ≤ 0.25
59 | FCNF | ≤ 0.25
60 | MPFQ | ≤ 0.25
61 | RPVE | ≤ 0.25
62 | VATR | ≤ 0.25
63 | FKHE | ≤ 0.25
64 | YRPV | ≤ 0.25
65 | VMPF | ≤ 0.25
66 | AQGT | 3.18
67 | KSAL | ≤ 0.25
68 | FSAL | 0.667
69 | TSAL | 13
70 | AQAL | 18.4
71 | MVAL | 11.3
72 | GVAL | 1.02

Row | Variant | enrichment ratio
73 | AHAL | ≤ 0.25
74 | ASAL | 11.7
75 | NVAL | ≤ 0.25
76 | VRAL | ≤ 0.25
77 | AKAL | 11.1
78 | GNDN | 0.537
79 | LWNG | ≤ 0.25
80 | QKPR | ≤ 0.25
81 | NSMN | ≤ 0.25
82 | RATG | ≤ 0.25
83 | TMAL | 14
84 | KMAL | ≤ 0.25
85 | VLAL | 0.925
86 | MMAL | 13.5
87 | MCAL | 13.5
88 | DMAL | ≤ 0.25
89 | FCAL | ≤ 0.25
90 | NMAL | ≤ 0.25
91 | MFAL | ≤ 0.25
92 | KCAL | ≤ 0.25
93 | MKAL | 4.45
94 | AMAL | 11.3
95 | HHKF | ≤ 0.25
96 | ICEL | ≤ 0.25

Row | Variant | enrichment ratio
97 | LEWF | ≤ 0.25
98 | GLPR | ≤ 0.25
99 | NESC | ≤ 0.25
100 | YTYC | ≤ 0.25
101 | YYHC | ≤ 0.25
102 | TEYC | 12.6
103 | QESC | 5.96
104 | KSYC | ≤ 0.25
105 | TEHC | 22.1
106 | TESC | 13.3
107 | HPEC | ≤ 0.25
108 | NEHC | ≤ 0.25
109 | TEEC | 12.4
110 | LWEC | ≤ 0.25
111 | YRVI | ≤ 0.25
112 | ETQT | ≤ 0.25
113 | GDCV | 1.12
114 | HWFI | ≤ 0.25
115 | VAGY | 1.53
116 | NQGE | ≤ 0.25
117 | YYNI | ≤ 0.25
118 | MCMI | 4.33
119 | IAKS | ≤ 0.25
120 | NMWR | ≤ 0.25

Row | Variant | enrichment ratio
121 | KAQY | ≤ 0.25
122 | TETC | 24.3
123 | TENK | 5.62
124 | TEPC | ≤ 0.25
125 | PWAR | ≤ 0.25
126 | SPMI | ≤ 0.25
127 | SIMI | 17.4
128 | KYMI | ≤ 0.25
129 | SWMI | ≤ 0.25
130 | QDFA | ≤ 0.25
131 | QEMI | 65.2
132 | SIGE | 16.9
133 | STMI | 14.9
134 | SIWI | ≤ 0.25
135 | LWMI | ≤ 0.25
136 | SRGE | ≤ 0.25
137 | KYGE | ≤ 0.25
138 | WVYV | ≤ 0.25
139 | RSYE | ≤ 0.25
140 | DIVY | ≤ 0.25
141 | VANA | ≤ 0.25
142 | RKTG | ≤ 0.25
143 | ECNY | ≤ 0.25
144 | LALQ | 1.26

Row | Variant | enrichment ratio
145 | AKVS | 13.5
146 | TKVS | 7.5
147 | AHVS | ≤ 0.25
148 | WIVS | ≤ 0.25
149 | AAVS | ≤ 0.25
150 | AIVS | 12.6
151 | YWKL | ≤ 0.25
152 | HFDQ | ≤ 0.25
153 | TNQV | 47.4
154 | TNHI | ≤ 0.25
155 | TNVA | ≤ 0.25
156 | TNCH | ≤ 0.25
157 | MNNV | ≤ 0.25
158 | TNMH | 15.7
159 | TNWR | ≤ 0.25
160 | TNNV | 13.4
161 | TNMI | 11.7
162 | MNQV | ≤ 0.25
163 | TNCV | 10
164 | TNMG | ≤ 0.25
165 | TTFC | ≤ 0.25
166 | IGNC | ≤ 0.25
167 | NNDF | ≤ 0.25
168 | KDQI | ≤ 0.25

Row | Variant | enrichment ratio
169 | WTKG | ≤ 0.25
170 | KNQF | ≤ 0.25
171 | FFRV | ≤ 0.25
172 | IYFT | ≤ 0.25
173 | ECCW | ≤ 0.25
174 | SVDL | 1.56
175 | WHFP | ≤ 0.25
176 | TNMS | 4.8
177 | TNIV | ≤ 0.25
178 | TNMV | 12.6
179 | STMA | 4.9
180 | KYMA | ≤ 0.25
181 | SEMA | 13.6
182 | SRGA | ≤ 0.25
183 | KYGA | ≤ 0.25
184 | SEGA | 12
185 | ALVP | ≤ 0.25
186 | HAVN | ≤ 0.25
187 | FQPY | ≤ 0.25
188 | QECD | ≤ 0.25
189 | AESH | 1.31
190 | AESR | 3.86
191 | AEES | ≤ 0.25
192 | AEWV | ≤ 0.25

Row | Variant | enrichment ratio
193 | AECV | 21.4
194 | AEGL | 1.47
195 | AEPL | ≤ 0.25
196 | AESI | 25.1
197 | AWCD | ≤ 0.25
198 | AECL | 20.9
199 | AECD | 17
200 | DTCP | ≤ 0.25
201 | FCNA | ≤ 0.25
202 | VDPQ | ≤ 0.25
203 | GHKH | ≤ 0.25
204 | IWMV | ≤ 0.25
205 | MRYG | ≤ 0.25
206 | VCGI | ≤ 0.25
207 | VANS | ≤ 0.25
208 | KPRL | ≤ 0.25
209 | AECP | ≤ 0.25
210 | AECK | ≤ 0.25
211 | AEIF | 18.6
212 | AECI | 4.88
213 | AIIF | ≤ 0.25
214 | ADIF | ≤ 0.25
215 | AECS | 39.5
216 | AECA | 42.4

Row | Variant | enrichment ratio
217 | AECG | ≤ 0.25
218 | AECQ | 30.9
219 | RMEF | ≤ 0.25
220 | THRH | ≤ 0.25
221 | LFGG | ≤ 0.25
222 | SVRY | ≤ 0.25
223 | VDCR | ≤ 0.25
224 | PYWQ | ≤ 0.25
225 | KCCQ | ≤ 0.25
226 | SCWM | ≤ 0.25
227 | SCVL | 1.96
228 | SCKQ | ≤ 0.25
229 | SCCL | 18.7
230 | SCNE | ≤ 0.25
231 | SCCI | 9.92
232 | SCIL | 0.31
233 | SCCE | 13.9
234 | SCCQ | 13.2
235 | SCIE | ≤ 0.25
236 | SCCK | 14.3
237 | QNII | ≤ 0.25
238 | YSFC | ≤ 0.25
239 | QFDM | ≤ 0.25
240 | MRHI | ≤ 0.25

Row | Variant | enrichment ratio
241 | SCCG | 14.3
242 | SCTM | 17.9
243 | SCRM | ≤ 0.25
244 | SCGL | 13.6
245 | SCGM | 9.65
246 | SCNL | 0.751
247 | KYGL | ≤ 0.25
248 | KCCG | ≤ 0.25
249 | SCGG | 11.1
250 | IPCK | ≤ 0.25
251 | NTGH | ≤ 0.25
252 | VHAE | ≤ 0.25
253 | RFHG | ≤ 0.25
254 | GDAF | ≤ 0.25
255 | THIS | ≤ 0.25
256 | AETY | 16
257 | NNTY | ≤ 0.25
258 | SATC | 5.33
259 | TMTY | 12.9
260 | SSLI | 18.9
261 | SATD | ≤ 0.25
262 | AITY | 3.48
263 | AHTY | ≤ 0.25
264 | SSDK | ≤ 0.25

Row | Variant | enrichment ratio
265 | SATS | 14.2
266 | SFLI | 0.615
267 | HATY | ≤ 0.25
268 | IYRF | ≤ 0.25
269 | VMFP | ≤ 0.25
270 | EPNR | ≤ 0.25
271 | LVNK | ≤ 0.25
272 | AYMN | ≤ 0.25
273 | SQGS | 7.13
274 | NISG | ≤ 0.25
275 | NDHH | ≤ 0.25
276 | DHTY | ≤ 0.25
277 | LCTY | ≤ 0.25
278 | FQTY | ≤ 0.25
279 | MMTY | ≤ 0.25
280 | TSTY | 11.6
281 | SITY | 12.7
282 | SQTY | 8.07
283 | KSAY | 0.715
284 | TSAY | 11.6
285 | FSAY | ≤ 0.25
286 | KYTY | ≤ 0.25
287 | TQTY | 17.5
288 | HMAW | ≤ 0.25

Row | Variant | enrichment ratio
289 | ILRI | ≤ 0.25
290 | DLNY | ≤ 0.25
291 | WPQA | ≤ 0.25
292 | NVTY | ≤ 0.25
293 | SSTY | 11.3
294 | SETY | 15
295 | METY | 3.22
296 | SATY | 12.7
297 | TKWY | 12.9
298 | KSWY | ≤ 0.25
299 | KSTY | ≤ 0.25
300 | AKWY | ≤ 0.25
301 | NATY | ≤ 0.25
302 | QETY | ≤ 0.25
303 | KATY | ≤ 0.25
304 | VMNQ | ≤ 0.25
305 | KFEC | ≤ 0.25
306 | WKRY | ≤ 0.25

From a collection of fitness landscapes (doi:10.1126/science.1257360)
